From PubChem BioAssay (Tox21)
“And” between values parts separate entries of the source, which are not always exact repeats. Identical values can stand only once. Results filed as inconclusive are left out. Values without a mark were called inactive. The source made the active and inactive calls. Calls come from the whole dose curve; as a rule, active = well fitted curve in the direction sought with a large enough effect in the repeat runs; inconclusive = weak or mixed curves; inactive = no such curve, though single readings can be large; an effect the other way counts as inactive or inconclusive.

Assay: qHTS RealTime-Glo MT Cell Viability Assay in HepG2 cells - 16 hour (AID 1224885)
Conditions: RealTime-Glo luminescence; series mostly up to 76.8 µM; activity change, negative = cytotoxic: at the top concentration
Procedure, shortened: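 Viability was tracked continuously by NanoLuc luminescence from prosubstrate reduced by living HepG2 cells, at successive time points over 40 h of compound exposure. Cells with reagent were preincubated 5 h at 37 °C before compound addition.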
% is set by controls: 0 for no effect and ±100 for the full control effect; potency is the fitted concentration of half-maximal effect.
Note: nearly all actives have a fitted effect of over 50% in size.

SMILES	activity change, negative = cytotoxic	Potency
O=C1OC(=O)c2ccc3c4c(ccc1c24)C(=O)OC3=O	-2.73%	–
CCN(CC)CCSC(=O)C(c1ccccc1)c1ccccc1	-7.91% [at 35.3 µM]	–
c1ccc(Sc2ccccc2)cc1	0.331%	–
CCCCCCCC(=O)OCC	-13.1%	–
CCN=c1cc2oc3cc(NCC)c(C)cc3c(-c3ccccc3C(=O)OCC)c-2cc1C	–	43.5 µM (active) and 24.5 µM (active)
COc1cccc(CCc2ccccc2OCC(CN(C)C)OC(=O)CCC(=O)O)c1 (configuration not stated)	-14.3% [at 35.3 µM]	–
Cc1oc(-c2ccccc2)nc1CCOc1ccc(C[C@H](Nc2ccccc2C(=O)c2ccccc2)C(=O)O)cc1	-6.51%	–
CC(C)(C)C1=CC(=O)C=C(C(C)(C)C)C1=O	0.671%	–
Cc1cc(Nc2ccc(O)cc2)ccc1N	–	48.8 µM (active)
CCC1CCCCC1	-3.72%	–
CCCCCCCCCCCCCc1ccccc1	-3.7% [at 35.3 µM]	–
CC(=O)C=O	0.429%	–
CCCCCCCCCCCCCCCC	0.85%	–
O=c1cccc[nH]1	0.384%	–
Cc1ccc(CCn2c3c(c4cc(Cl)ccc42)CN(C)CC3)cn1	-13.5% [at 35.3 µM]	–
COc1ccc(-n2nc(CCC(=O)N(C)O)cc2-c2ccc(Cl)cc2)cc1	-9.75% [at 35.3 µM]	–
C1CC(COCC2CO2)CCC1COCC1CO1 (configuration not stated)	-0.194%	–
CCO[Si](C)(C)OCC	0.291%	–

SMILES	activity change, negative = cytotoxic	Potency
COc1ccccc1C=O	-7.17%	–
CC(C)c1ccccc1N	-0.348%	–
O=S(=O)(O)CCCN1CCOCC1	0.836%	–
CCCCCCCCC(C)=O	1.53%	–
CC=O	–	51.3 µM (active)
C[Si](C)(C)Cl	1.68%	–
CCN(CC)c1ccc(N)cc1	–	50.3 µM (active)
O=C[C@H](O)[C@H](O)[C@H](O)CO	1.56%	–
c1cc(OCC2CO2)cc(OCC2CO2)c1 (configuration not stated)	-7.93%	–
Oc1ccc(-c2ccc(O)cc2)cc1	-2%	–
CCc1cccc(C)c1	-5.32%	–
CCC(C)c1cc([N+](=O)[O-])cc([N+](=O)[O-])c1OC(=O)OC(C)C (configuration not stated)	–	49 µM (active)
O=C1OC(OC(=O)c2cccnc2Nc2cccc(C(F)(F)F)c2)c2ccccc21 (configuration not stated)	-4.76% [at 35.3 µM]	–
CCCC(CC)CCCCCCCN (configuration not stated)	-22.3%	–
Cc1cn[nH]c1	2.5% [at 35.3 µM]	–
C=C(C)C(=O)OCCC[Si](Cl)(Cl)Cl	-0.251%	–
CC(=O)Oc1ccc(C2(c3ccc(OC(C)=O)cc3)Oc3ccccc3NC2=O)cc1	-8.88% [at 35.3 µM]	–

Assay: qHTS RealTime-Glo MT Cell Viability Assay in HEK293 cells - 24 hour (AID 1224886); for activity change, negative = cytotoxicity: top concentration of the series differs between compounds
Conditions: RealTime-Glo luminescence; series mostly up to 76.8 µM; activity change, negative = cytotoxicity: at the top concentration
Procedure, shortened: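 Viability tracked continuously by luminescence as live cells reduce a prosubstrate for NanoLuc; HEK293 cells preincubated 5 h, compound-treated at 37 C, and read at 0, 8, 16, 24, 32 and 40 h.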

SMILES	activity change, negative = cytotoxicity	Potency
O=C1OC(=O)c2ccc3c4c(ccc1c24)C(=O)OC3=O	-3.93%	–
CCN(CC)CCSC(=O)C(c1ccccc1)c1ccccc1	-0.662% [at 35.3 µM]	–
CCCCCCCC(=O)OCC	-15.4%	–
COc1cccc(CCc2ccccc2OCC(CN(C)C)OC(=O)CCC(=O)O)c1 (configuration not stated)	-23.5% [at 35.3 µM]	–
Cc1oc(-c2ccccc2)nc1CCOc1ccc(C[C@H](Nc2ccccc2C(=O)c2ccccc2)C(=O)O)cc1	4.62%	–
CC(C)(C)C1=CC(=O)C=C(C(C)(C)C)C1=O	11.2%	–
Cc1cc(Nc2ccc(O)cc2)ccc1N	–	24.4 µM (active)
CCC1CCCCC1	-0.858%	–
CCCCCCCCCCCCCc1ccccc1	-4.9% [at 35.3 µM]	–
CC(=O)C=O	8.96%	–
CCCCCCCCCCCCCCCC	8.47%	–
O=c1cccc[nH]1	9.85%	–
Cc1ccc(CCn2c3c(c4cc(Cl)ccc42)CN(C)CC3)cn1	–	9.52 µM (active)
CCO[Si](C)(C)OCC	-0.439%	–
COc1ccccc1C=O	4.08%	–
CC(C)c1ccccc1N	-3.14%	–
O=S(=O)(O)CCCN1CCOCC1	13.6%	–
CCCCCCCCC(C)=O	10.6%	–
CC=O	–	0.575 µM (active)
C[Si](C)(C)Cl	5.3%	–
CCN(CC)c1ccc(N)cc1	–	22.5 µM (active)
O=C[C@H](O)[C@H](O)[C@H](O)CO	-1.53%	–
c1cc(OCC2CO2)cc(OCC2CO2)c1 (configuration not stated)	–	24.4 µM (active)
CCc1cccc(C)c1	-1.19%	–
O=C1OC(OC(=O)c2cccnc2Nc2cccc(C(F)(F)F)c2)c2ccccc21 (configuration not stated)	3.23% [at 35.3 µM]	–
CCCC(CC)CCCCCCCN (configuration not stated)	–	56.3 µM (active)
C=C(C)C(=O)OCCC[Si](Cl)(Cl)Cl	-7.78%	–
CC(=O)Oc1ccc(C2(c3ccc(OC(C)=O)cc3)Oc3ccccc3NC2=O)cc1	-24.9% [at 35.3 µM]	–

Assay: qHTS RealTime-Glo MT Cell Viability Assay in HEK293 cells - 8 hour (AID 1224887); for activity change, negative = cytotoxicity: top concentration of the series differs between compounds
Conditions: RealTime-Glo luminescence; series mostly up to 76.8 µM; activity change, negative = cytotoxicity: at the top concentration
Procedure, shortened: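 600 HEK293 cells per well, dispensed already mixed with RealTime-Glo MT reagents. Compound dosing came 5 h later. The same wells were read for luminescence at 0, 8, 16, 24, 32 and 40 h of exposure at 37 C.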

SMILES	activity change, negative = cytotoxicity	Potency
O=C1OC(=O)c2ccc3c4c(ccc1c24)C(=O)OC3=O	-9.47%	–
CCN(CC)CCSC(=O)C(c1ccccc1)c1ccccc1	-16.3% [at 35.3 µM]	–
C=C1C(C)(C)[C@@]2(Cl)C(Cl)[C@]1(Cl)C(Cl)(Cl)C2(Cl)Cl (some centres not stated)	–	53.9 µM (active)
c1ccc(Sc2ccccc2)cc1	5.7%	–
CCCCCCCC(=O)OCC	-13.9%	–
CCN=c1cc2oc3cc(NCC)c(C)cc3c(-c3ccccc3C(=O)OCC)c-2cc1C	–	17.3 µM (active) and 17.4 µM (active)
COc1cccc(CCc2ccccc2OCC(CN(C)C)OC(=O)CCC(=O)O)c1 (configuration not stated)	-2.62% [at 35.3 µM]	–
Cc1oc(-c2ccccc2)nc1CCOc1ccc(C[C@H](Nc2ccccc2C(=O)c2ccccc2)C(=O)O)cc1	0.821%	–
CC(C)(C)C1=CC(=O)C=C(C(C)(C)C)C1=O	-7.75%	–
Cc1cc(Nc2ccc(O)cc2)ccc1N	–	21.8 µM (active)
CCC1CCCCC1	-3.98%	–
CCCCCCCCCCCCCc1ccccc1	-0.867% [at 35.3 µM]	–
CC(=O)C=O	4.28%	–
CCCCCCCCCCCCCCCC	6.31%	–
O=c1cccc[nH]1	5.88%	–
COc1ccc(-n2nc(CCC(=O)N(C)O)cc2-c2ccc(Cl)cc2)cc1	6.63% [at 35.3 µM]	–
C1CC(COCC2CO2)CCC1COCC1CO1 (configuration not stated)	-2.48%	–

SMILES	activity change, negative = cytotoxicity	Potency
CCO[Si](C)(C)OCC	1.09%	–
COc1ccccc1C=O	2.91%	–
CC(C)c1ccccc1N	2.89%	–
O=S(=O)(O)CCCN1CCOCC1	8.54%	–
CCCCCCCCC(C)=O	11.9%	–
CC=O	-53%	–
C[Si](C)(C)Cl	-2.01%	–
CCN(CC)c1ccc(N)cc1	–	20 µM (active)
O=C[C@H](O)[C@H](O)[C@H](O)CO	-5.31%	–
c1cc(OCC2CO2)cc(OCC2CO2)c1 (configuration not stated)	-8.78%	–
Oc1ccc(-c2ccc(O)cc2)cc1	-20%	–
CCc1cccc(C)c1	-1.95%	–
CCC(C)c1cc([N+](=O)[O-])cc([N+](=O)[O-])c1OC(=O)OC(C)C (configuration not stated)	–	49 µM (active)
O=C1OC(OC(=O)c2cccnc2Nc2cccc(C(F)(F)F)c2)c2ccccc21 (configuration not stated)	-0.195% [at 35.3 µM]	–
Cc1cn[nH]c1	0.279% [at 35.3 µM]	–
C=C(C)C(=O)OCCC[Si](Cl)(Cl)Cl	-11.6%	–
CC(=O)Oc1ccc(C2(c3ccc(OC(C)=O)cc3)Oc3ccccc3NC2=O)cc1	0.267% [at 35.3 µM]	–
